Compound activity from PubChem BioAssay.
The list is not random: actives were taken first. Their share in the collection is about 4.6%.
TIM10 inh = TIM10 yeast growth inhibition; S. cerevisiae TIM10 strain growth, BacTiter-Glo luminescence, 24 h; inhibition, % at 10 µM; hit rate 1.4% among 330,000;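 active = inhibition of 40% or more at the single tested concentration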;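 also: wild-type TIM10 isogenic control strain grown at permissive 25 °C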
SKKanGAS inh = SKKanGAS growth inhibition. S. pyogenes SKKanGAS, kanamycin growth, BacTiter-Glo, 6 h. inhibition, % at 7.5 µM. hit rate 1.3% among 300,000;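 active = mean replicate score, as percent of positive control median, at least 50; inconclusive = mean below 50 but one replicate at or above 50; inactive = mean and every replicate below 50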;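 also: strain carries kanamycin resistance gene driven by streptokinase promoter and grows in 40 µg/ml kanamycin; loss of luminescence reflects streptokinase promoter inhibition or plain growth inhibition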
tim10-1 inh = inhibits growth of tim10-1 mutant yeast. inhibition, % at 20 µM. hit rate 2.2% among 330,000. S. cerevisiae tim10-1 ts strain growth, BacTiter-Glo, 24 h. AID 463190;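 active = inhibition of at least 40%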;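 also: mutant grown at 25 °C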
NALP3 yeast inh = NALP3 inhibition in yeast | AID 2825 | inhibition, % at 10 µM | hit rate 0.39% among 330,000 | Yeast reconstituted NLRP3/ASC/caspase-1, beta-gal luminescence, 24 h;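 active = inhibition of 50% or more; inactive = inhibition below 50%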
tim23-1 inh = tim23-1 yeast growth inhibition; inhibition, % at 20 µM; hit rate 1.3% among 330,000; S. cerevisiae tim23-1 growth, BacTiter-Glo luminescence, 24 h; AID 463212;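 active = growth inhibition of the mutant yeast at or above 50%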;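 also: temperature-sensitive mutant grown at 25 °C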
PfHsp90 yeast 2 = growth inhibition of yeast expressing Plasmodium Hsp90; S. cerevisiae expressing PfHsp90, BacTiter-Glo ATP, 48 h; yeast lacking PDR1 and PDR3 efflux regulators; inhibition, % at 9.4 µM; hit rate 0.32% among 310,000; AID 504621;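 active = every replicate shows inhibition above about 80%, whatever the replicate mean, limit read from the data; inconclusive = mean inhibition reaches the set limit but some replicate falls short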
Each line names hits and unclear results; the compound was inactive in the other large screens.

O=[N+]([O-])c1ccc(NC2CCCC2)cc1	none
C(C#CCCCCCCCCC[n+]1ccccc1)#CCCCCCCCCC[n+]1ccccc1	SKKanGAS inh 62.1, PfHsp90 yeast 2 121.5 (no result: TIM10 inh, tim10-1 inh, NALP3 yeast inh, tim23-1 inh)
COCCC(=O)Nc1ccc2c(c1)CN(C(=O)c1ccc(CSC)o1)CC2	none
Cc1cc(C(=O)N/N=C/c2cc(Cl)cc([N+](=O)[O-])c2O)c2ccccc2n1	SKKanGAS inh 114
COc1cc(C(=O)NC(=S)Nc2ccc(NC(=O)c3ccco3)cc2)cc(OC)c1OC	SKKanGAS inh 66
O=C(N/N=C/c1cc(Cl)cc([N+](=O)[O-])c1O)NC12CC3CC(CC(C3)C1)C2	SKKanGAS inh 50
O=[N+]([O-])c1ccc(NN=Cc2cccc3ccccc23)nc1	none (no result: TIM10 inh, SKKanGAS inh, tim10-1 inh, NALP3 yeast inh, tim23-1 inh)
CCc1cc2cc(C(=O)Nc3ccc(F)cc3)sc2s1	none
Cc1ccc(S(=O)(=O)Nc2ccccc2C(=O)Nc2nc(-c3ccc(F)cc3)cs2)cc1	SKKanGAS inh 105.6, PfHsp90 yeast 2 inconclusive
O=c1[nH]c(-c2ccccc2)c(-c2ccccc2)o1	none
CC(C)(C)CN1CCC(Oc2cccc(C(=O)NCCCOc3cccnc3)c2)CC1	none
Cc1ccccc1-c1cc(C(=O)Nc2sc(C(=O)OC(C)C)c(C)c2C#N)c2ccccc2n1	SKKanGAS inh 58.5
CCCc1nc2c(=O)n(C)c(=O)nc-2n(C)n1	none (no result: TIM10 inh, SKKanGAS inh, tim10-1 inh, NALP3 yeast inh, tim23-1 inh)
O=C1CSC(c2ccccc2[N+](=O)[O-])N1CCc1ccccc1 (centres undefined)	none
COc1ccc2cc3c(N)nn(C(=O)C4CCC(C(C)(C)C)CC4)c3nc2c1 (centres undefined)	SKKanGAS inh 93
COc1ccc(Sc2ccc(-c3nc4cnccn4c3NC3CCCCC3)cc2OC)cc1	none (no result: SKKanGAS inh)
Cc1ccc(/C=C2/Sc3ccc(C(=O)N4CCN(c5ccccn5)CC4)cc3NC2=O)cc1	SKKanGAS inh 67.1
O=C(NC(=S)Nc1ccc(NC(=O)c2ccco2)cc1)c1ccccc1	none
COc1ccc(NC(=O)Cc2c(SC)c3ccccc3n2Cc2ccccc2)cc1	none
CCCCC(=O)NC(c1cccc([N+](=O)[O-])c1)c1ccc2cccnc2c1O (centres undefined)	PfHsp90 yeast 2 115 (no result: TIM10 inh, SKKanGAS inh, tim10-1 inh, NALP3 yeast inh, tim23-1 inh)
COc1ccc(NC(=O)c2cnc(SC)nc2C)c(OC)c1	none
COc1cc(N(C)C)ccc1C=c1c2ccccc2n2c1cc(-c1ccccc1)[n+]2C	PfHsp90 yeast 2 104.1 (no result: TIM10 inh, SKKanGAS inh, tim10-1 inh, NALP3 yeast inh, tim23-1 inh)
C=CCOC(=O)Cn1cnc2c(sc3nc(C)cc(C)c32)c1=O	none
CC1COc2c(N3CCN(C)CC3)c(F)cc3c(=O)c(C(=O)O)cn1c23 (centres undefined)	SKKanGAS inh 95
Cc1ccc(Nc2nc(N)c([N+](=O)[O-])c(N3CCCC(C)C3)n2)cc1C (centres undefined)	PfHsp90 yeast 2 132
COC(=O)c1cc(S(=O)(=O)n2nc(C)c(Br)c2C)c(Cl)cc1Cl	SKKanGAS inh 72
Cc1cc(C(=O)CN2C(=O)c3ccccc3S2(=O)=O)c(C)n1-c1ccccc1	none
CC(C)=CCC/C(C)=C/Cc1c(O)ccc(C(=O)/C=C/c2ccc(O)cc2)c1O	SKKanGAS inh 105.6
O=S(=O)(NC1CC(NS(=O)(=O)OCC(Cl)(Cl)Cl)C2CCCCC12)OCC(Cl)(Cl)Cl (centres undefined)	SKKanGAS inh 91
COc1ccc(C(=O)COc2cccc(NC(=O)c3ccco3)c2)cc1	none
Cc1cc(C)nc(N/N=C/c2ccccc2OCc2ccc(Br)cc2)n1	none
CC(=O)c1ccc(S(=O)(=O)N2CCC(C(=O)Nc3ncc(C)s3)CC2)cc1	none (no result: SKKanGAS inh)
CC(C)=CCc1c2c(c3occ(-c4ccc(O)cc4)c(=O)c3c1O)C=CC(C)(C)O2	SKKanGAS inh 111
CCOc1ccc2c(c1)C(=NNC(=O)c1ccncc1)c1cc(OCC)ccc1-2	SKKanGAS inh 65.0
CN(C)c1nc(-c2cn(CCC#N)c3ccccc23)cs1	none
O=C(N/N=C/c1cc([N+](=O)[O-])ccc1O)c1cccc(NC(=O)c2cccc(Cl)c2)c1	SKKanGAS inh 77
CC(C)(C)c1ccc(C(=O)Nc2ccc(F)cc2)s1	SKKanGAS inh 53.1
CCOc1ccccc1NC(=S)NC1CC2CCC1C2 (centres undefined)	none
CCN(CC)C(=O)Cn1cc(S(=O)(=O)CC(=O)Nc2ccccc2C)c2ccccc21	none
Cc1ccc(C(=O)COC(=O)CCCC(=O)Nc2cc(C(F)(F)F)ccc2Cl)cc1C	none
CCC[C@@H]1C[C@@H](C(=O)NC(C(C)Cl)[C@H]2O[C@H](SC)[C@H](O)[C@@H](O)[C@H]2O)N(C)C1 (some centres undefined)	SKKanGAS inh 106.1
CCCCNc1c(-c2ccc(SC3CCCCC3)cc2)nc2cnccn12	none (no result: SKKanGAS inh)
CN(C)c1ccc(/C=N/NC(N)=S)cc1[N+](=O)[O-]	none (no result: PfHsp90 yeast 2)
Cc1cccc(CSc2ncnc3c2cnn3Cc2ccccc2)c1	SKKanGAS inh 76.1
COc1cccc(-c2ccc(NC(=O)C3CCCN(CCCn4nc(C)cc4C)C3)cc2)c1 (centres undefined)	none
CC(C)(C)c1ccc(CN(Cc2ccco2)Cc2nnnn2C2CCCC2)cc1	SKKanGAS inh 51
CCOC(=O)[C@@H]1[C@H]2COc3ccc(Br)cc3[C@@H]2N2C(=O)N(c3ccc(Cl)cc3)C(=O)[C@@]12C	none (no result: SKKanGAS inh)
Cc1ccc(Cc2nc(-c3ccccn3)no2)cc1	none
Cc1onc(-c2ccccc2)c1C(=O)NNC(=O)c1ccccc1Br	none (no result: SKKanGAS inh)
Cc1ccc(C(c2c(C)n(C)n(-c3ccccc3)c2=O)c2c(C)n(C)n(-c3ccccc3)c2=O)s1	none
Cc1ccc(-c2nc3c(c(=O)c4ccccc4n3C)c(=O)n2-c2ccc(F)cc2)cc1	none
O=C(/C=C/c1ccc(O)cc1)c1ccc(O)cc1O	none
CCOc1cc(C2NC(=O)CCC2[N+](=O)[O-])cc(Br)c1OC (centres undefined)	none
O=c1oc2ccc(Cl)cc2cc1-c1nnc(Nc2cccc(C(F)(F)F)c2)s1	none
COc1ccc(OC)c(S(=O)(=O)N2CCCC(C(=O)NC3CC3)C2)c1 (centres undefined)	none (no result: TIM10 inh, SKKanGAS inh, tim10-1 inh, NALP3 yeast inh, tim23-1 inh)
Cc1ccc(NC(=O)c2cc(N3C(=O)C=CC3=O)ccc2N2CCOCC2)cc1Cl	SKKanGAS inh 61.3, PfHsp90 yeast 2 104.6 (no result: TIM10 inh, tim10-1 inh, NALP3 yeast inh, tim23-1 inh)
O=C(Nc1cc(Br)ccc1O)c1cc(-c2ccco2)on1	none (no result: TIM10 inh, tim10-1 inh, NALP3 yeast inh, tim23-1 inh)
S=c1[nH]nc(C2CCCCC2)n1/N=C/c1cccc(Cl)c1Cl	SKKanGAS inh 58.6
O=C(Cn1nnc(-c2ccccc2F)n1)NCc1ccco1	none
Cc1cccc(NCC(=O)N/N=C\c2cccc(Oc3ccccc3)c2)c1	SKKanGAS inh 58
C=CCn1c(NC(=O)c2ccccc2)nc2ccccc21	SKKanGAS inh 65
CN(C)c1ccc(C=c2c3ccccc3n3c2cc(-c2ccccc2)[n+]3C)cc1	PfHsp90 yeast 2 104.7 (no result: TIM10 inh, SKKanGAS inh, tim10-1 inh, NALP3 yeast inh, tim23-1 inh)
CC(C)C(NC(=O)c1ccco1)C(=O)OCC(=O)Nc1ccc(C(N)=O)cc1 (centres undefined)	none
Cn1c(N)c(C(=O)COC(=O)CCc2nc3ccccc3s2)c(=O)n(C)c1=O	none
Cc1ccc(C)c(/C=N/NC(=S)NCCc2ccccc2)c1	SKKanGAS inh 54
COc1c(Cl)cc(Cl)cc1/C=C/C(=O)c1ccc(NC(=O)c2cccs2)cc1	none
CCN(Cc1ccncc1)C(=O)c1cc(COc2c(C)cccc2C)on1	none
